Molecules are shown by their SMILES. A number with no mark means an inactive call. Results filed as inconclusive are left out. Calls of active or inactive are those of the source. Unless noted, the call rests on the fitted dose curve; in most records, active means well fitted curve in the direction sought with a large enough effect; inconclusive means small, poorly fitted or top-dose-only effect, or another doubt; inactive means no such curve, though single readings can be large; an effect the other way counts as inactive or inconclusive.

From PubChem BioAssay (NCATS) come the findings set out here.

The target of test [1] is Cytochrome P450 1A2 (Homo sapiens) (UniProt P05177). In words: p450-cyp1a2 (AID 410; calls by dose curve; further: potency means the concentration at half of the fitted maximal effect). A digest of the protocol: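 Human CYP1A2 (20nM) demethylated Luciferin-ME at its Km (100uM) in 100mM KPO4. After 10 min compound preincubation, NADPH regeneration ran the reaction 60 min at room temperature. Luciferin was read by luminescence, normalized to 57 uM furafylline.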
Test [2] addresses Glucocorticoid receptor (Homo sapiens) (UniProt P04150). In words: GR-GFP Redistribution (AID 450;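 active means compounds whose dose series gives a full or clear partial fitted curve of increased nuclear translocation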; further: potency means the concentration at half of the fitted maximal effect).
Test [3] has the same target. In words: GR-EFC Redistribution (AID 451; calls by dose curve; further: potency means the concentration at half of the fitted maximal effect). Conditions: CHO-K1 GR-EFC translocation, beta-gal luminescence, 2 h. A digest of the protocol:
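Translocation of GR-ED fusion to nuclear EA restores b-gal, read by luminescence after 1 h room-temperature detection. Engineered CHO-K1 biosensor cells, 1,000/well, exposed 2 h at 37 C to titrations up to 46 uM final.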

Test [4] addresses Mitogen-activated protein kinase 10 (Mus musculus) (UniProt Q61831). As to the kind of experiment: JNK3 AlphaScreen Assay (AID 530; active means well fitted curve in either direction with a large enough effect, not every such curve was filed as active;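 further: kinase came from lysate of stimulated human HepG2 cells; signal reports phosphorylation of biotinylated GST-cJun 1-79 at Ser73 with 10 µM ATP; series mostly up to about 57 µM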). A digest of the protocol:
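Room-temperature AlphaScreen kinase assay; pre-activated HepG2 lysate as JNK3 source, biotin-GST-cJun(1-79) substrate, 10 uM ATP, compound 15 min preincubation.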
In general terms: Bead proximity is the source of the signal in Alpha formats.

Test [5] addresses Cytochrome P450 2C9 (Homo sapiens) (UniProt P11712). As to the kind of experiment: qHTS Assay for Inhibitors and Substrates of Cytochrome P450 2C9 (AID 883). Further: nearly all actives have a fitted effect of over 60% in size. Further: potency means the concentration at half of the fitted maximal effect. The procedure, abridged:
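Turnover of Luciferin-H (100uM, KM) by 10nM human CYP2C9 was measured over 60 min at 37C with NADPH regeneration; inhibitors and some substrates reduce luminescence. Data normalized to sulphaphenazole 57uM.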
In general terms: Quantitative high-throughput screening tests each substance at several concentrations.

Test [6] has as its target Cytochrome P450 3A4 (Homo sapiens) (UniProt P08684). As to the kind of experiment: qHTS Assay for Inhibitors and Substrates of Cytochrome P450 3A4 (AID 884). Further: nearly all actives have a fitted effect of over 50% in size. Further: potency means the concentration at half of the fitted maximal effect. A digest of the protocol: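 20 nM human CYP3A4 with 25 uM Luciferin-PPXE (at KM) in 200 mM KPO4, preincubated 10 min with compound; NADPH regeneration started a 60 min RT reaction. Luciferin detected by luminescence, normalized to 57 uM ketoconazole as full inhibition.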

Test [7] has the same target. As to the kind of experiment: qHTS Assay for Activators of Cytochrome P450 3A4 (AID 885). Further: nearly all actives have a fitted effect of over 65% in size. A digest of the protocol: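 Quantitative HTS format: compounds preincubated with 20nM human CYP3A4 and Luciferin-PPXE substrate at KM, reaction started by NADPH regeneration, stopped after 60 min, luciferase luminescence read 20 min later.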
For test [8], the target named is Cytochrome P450 2D6 (Homo sapiens) (UniProt P10635). As to the kind of experiment: qHTS Assay for Inhibitors and Substrates of Cytochrome P450 2D6 (AID 891). Further: nearly all actives have a fitted effect of over 60% in size. Further: potency means the concentration at half of the fitted maximal effect. The procedure, abridged:
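Human CYP2D6 (5 nM) with 30 uM Luciferin-ME EGE (at Km) in 100 mM KPO4, compound preincubated 10 min, then NADPH regeneration system for 60 min at room temperature. Luciferin read by luminescence; normalized to 1.43 uM quinidine.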

The target of test [9] is Cytochrome P450 2C19 (Homo sapiens) (UniProt P33261). In words: qHTS Assay for Inhibitors and Substrates of Cytochrome P450 2C19 (AID 899). Further: nearly all actives have a fitted effect of over 60% in size. Further: potency means the concentration at half of the fitted maximal effect. A digest of the protocol:
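Reactions contain 5nM enzyme, 10uM Luciferin-H EGE (KM) and 50mM KPO4; compound preincubates 10 min at 37C, NADPH regeneration starts turnover for 60 min. Luminescence after detection reagent gives activity.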

Test [10] has as its target DNA dC->dU-editing enzyme APOBEC-3G (Homo sapiens) (UniProt Q9HC16). In words: qHTS for inhibitors of Vif-A3G interactions: Validation (AID 588379). The procedure, abridged: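 HeLa cells stably expressing Vif and A3G-eYFP, 700 cells/well, incubated overnight at 37 deg C, then exposed to compound overnight at 37 deg C. Inhibition of Vif-mediated degradation read as increased yellow fluorescence (Ex 488/Em 500-530) by laser-scanning cytometry.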

Test [11] deals with 3',5'-cyclic-AMP phosphodiesterase 4B (Homo sapiens) (UniProt Q07343). In words: qHTS Assay for Inhibitors of PDE-IV (AID 607; active means well fitted activation curve with a large enough effect in the main read-out, with a control signal flat, not every such curve was filed as active). The procedure, abridged:
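Live HEK293 cells with a modified cyclic nucleotide-gated (CNG) channel report intracellular cAMP via membrane-potential dye fluorescence (ex 535/em 590 nm). Endogenous PDE-IV was targeted. Compounds were tested at up to 22.9 uM final; RO 20-1724 100 uM served as control.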

Chain of Glucocorticoid receptor (Homo sapiens) (P04150 whole entry, looked up): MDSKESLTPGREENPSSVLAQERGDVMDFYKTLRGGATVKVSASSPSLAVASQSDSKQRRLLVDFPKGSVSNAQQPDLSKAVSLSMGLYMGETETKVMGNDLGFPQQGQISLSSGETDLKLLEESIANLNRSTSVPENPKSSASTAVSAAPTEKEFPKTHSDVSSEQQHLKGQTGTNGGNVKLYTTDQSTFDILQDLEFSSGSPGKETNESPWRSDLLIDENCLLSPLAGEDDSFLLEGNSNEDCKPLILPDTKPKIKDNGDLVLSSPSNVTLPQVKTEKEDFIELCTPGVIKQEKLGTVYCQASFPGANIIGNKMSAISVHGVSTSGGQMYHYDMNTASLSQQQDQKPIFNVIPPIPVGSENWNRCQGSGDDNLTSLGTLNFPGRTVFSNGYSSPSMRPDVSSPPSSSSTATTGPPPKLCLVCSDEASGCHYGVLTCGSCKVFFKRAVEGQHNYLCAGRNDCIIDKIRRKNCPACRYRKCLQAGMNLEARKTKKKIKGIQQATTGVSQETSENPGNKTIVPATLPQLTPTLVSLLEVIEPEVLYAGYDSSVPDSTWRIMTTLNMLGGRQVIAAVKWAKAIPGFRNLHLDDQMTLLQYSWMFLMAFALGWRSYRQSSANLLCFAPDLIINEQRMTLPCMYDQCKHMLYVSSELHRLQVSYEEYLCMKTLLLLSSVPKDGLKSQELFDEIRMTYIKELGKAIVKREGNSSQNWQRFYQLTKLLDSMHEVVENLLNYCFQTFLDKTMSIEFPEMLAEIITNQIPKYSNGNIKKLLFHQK
Chain of Cytochrome P450 2C9 (Homo sapiens) (P11712 whole entry, looked up): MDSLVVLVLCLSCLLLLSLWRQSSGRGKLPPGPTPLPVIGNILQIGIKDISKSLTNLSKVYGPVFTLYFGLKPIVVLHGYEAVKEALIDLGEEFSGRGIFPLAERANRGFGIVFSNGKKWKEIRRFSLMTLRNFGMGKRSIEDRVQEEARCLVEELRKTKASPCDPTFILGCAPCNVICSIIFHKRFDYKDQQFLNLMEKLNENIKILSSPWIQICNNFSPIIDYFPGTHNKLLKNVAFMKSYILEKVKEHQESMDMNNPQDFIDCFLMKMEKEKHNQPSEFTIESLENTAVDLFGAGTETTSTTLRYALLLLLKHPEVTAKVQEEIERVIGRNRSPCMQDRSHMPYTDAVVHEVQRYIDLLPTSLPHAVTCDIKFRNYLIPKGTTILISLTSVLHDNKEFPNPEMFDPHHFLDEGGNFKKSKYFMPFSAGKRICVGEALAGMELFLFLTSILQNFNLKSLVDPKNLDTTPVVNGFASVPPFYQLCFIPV
Chain of Cytochrome P450 3A4 (Homo sapiens) (P08684 whole entry, looked up): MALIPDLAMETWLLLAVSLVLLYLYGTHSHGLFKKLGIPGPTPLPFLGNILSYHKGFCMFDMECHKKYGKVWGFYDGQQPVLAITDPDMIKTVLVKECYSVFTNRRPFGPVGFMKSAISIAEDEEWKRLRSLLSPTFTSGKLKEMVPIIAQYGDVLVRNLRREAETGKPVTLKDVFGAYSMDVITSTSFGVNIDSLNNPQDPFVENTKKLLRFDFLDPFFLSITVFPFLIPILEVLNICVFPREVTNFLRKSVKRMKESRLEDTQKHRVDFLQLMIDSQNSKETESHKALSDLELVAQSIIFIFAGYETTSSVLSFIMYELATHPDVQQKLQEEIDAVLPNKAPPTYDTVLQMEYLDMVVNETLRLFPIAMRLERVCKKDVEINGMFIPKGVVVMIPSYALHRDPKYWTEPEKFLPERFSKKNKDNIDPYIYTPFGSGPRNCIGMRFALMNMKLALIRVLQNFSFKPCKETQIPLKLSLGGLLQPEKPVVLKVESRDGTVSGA
Chain of DNA dC->dU-editing enzyme APOBEC-3G (Homo sapiens) (Q9HC16 whole entry, looked up): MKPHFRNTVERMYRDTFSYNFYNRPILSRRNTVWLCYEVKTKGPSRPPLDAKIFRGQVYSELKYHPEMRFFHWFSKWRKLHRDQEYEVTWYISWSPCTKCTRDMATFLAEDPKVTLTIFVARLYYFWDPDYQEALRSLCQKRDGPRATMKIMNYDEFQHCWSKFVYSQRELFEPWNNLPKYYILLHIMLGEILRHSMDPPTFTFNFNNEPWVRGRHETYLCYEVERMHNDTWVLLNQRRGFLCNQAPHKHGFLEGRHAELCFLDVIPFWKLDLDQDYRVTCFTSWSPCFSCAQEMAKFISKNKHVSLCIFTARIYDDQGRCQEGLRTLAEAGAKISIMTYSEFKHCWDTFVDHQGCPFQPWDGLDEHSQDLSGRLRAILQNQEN
Chain of Cytochrome P450 2C19 (Homo sapiens) (P33261 whole entry, looked up): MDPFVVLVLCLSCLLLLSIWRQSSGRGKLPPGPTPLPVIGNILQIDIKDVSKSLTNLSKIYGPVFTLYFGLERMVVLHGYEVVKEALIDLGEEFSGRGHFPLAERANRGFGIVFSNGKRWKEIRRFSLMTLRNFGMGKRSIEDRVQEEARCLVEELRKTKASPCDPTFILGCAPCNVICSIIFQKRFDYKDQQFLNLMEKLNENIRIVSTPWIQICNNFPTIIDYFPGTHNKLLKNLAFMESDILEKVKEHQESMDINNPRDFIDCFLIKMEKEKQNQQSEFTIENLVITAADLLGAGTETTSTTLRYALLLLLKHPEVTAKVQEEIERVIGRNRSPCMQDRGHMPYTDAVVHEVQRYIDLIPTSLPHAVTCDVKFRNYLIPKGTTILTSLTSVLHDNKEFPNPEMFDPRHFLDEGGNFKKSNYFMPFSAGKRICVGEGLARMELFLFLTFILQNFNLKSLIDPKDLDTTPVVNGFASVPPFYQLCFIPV
Chain of Cytochrome P450 1A2 (Homo sapiens) (P05177 whole entry, looked up): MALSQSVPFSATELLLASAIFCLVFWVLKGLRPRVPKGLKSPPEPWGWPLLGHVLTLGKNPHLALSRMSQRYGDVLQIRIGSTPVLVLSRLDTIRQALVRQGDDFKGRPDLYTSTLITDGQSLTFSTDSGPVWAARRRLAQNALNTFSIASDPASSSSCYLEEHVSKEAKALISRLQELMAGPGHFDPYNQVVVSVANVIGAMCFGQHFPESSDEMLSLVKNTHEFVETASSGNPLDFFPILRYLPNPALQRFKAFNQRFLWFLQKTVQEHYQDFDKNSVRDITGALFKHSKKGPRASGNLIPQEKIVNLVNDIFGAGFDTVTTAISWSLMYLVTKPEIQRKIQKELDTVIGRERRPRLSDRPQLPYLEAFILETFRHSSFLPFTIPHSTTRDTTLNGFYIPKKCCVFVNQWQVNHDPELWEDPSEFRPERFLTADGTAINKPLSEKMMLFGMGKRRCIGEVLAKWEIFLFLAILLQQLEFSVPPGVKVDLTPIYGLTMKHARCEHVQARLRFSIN
Chain of Cytochrome P450 2D6 (Homo sapiens) (P10635 whole entry, looked up): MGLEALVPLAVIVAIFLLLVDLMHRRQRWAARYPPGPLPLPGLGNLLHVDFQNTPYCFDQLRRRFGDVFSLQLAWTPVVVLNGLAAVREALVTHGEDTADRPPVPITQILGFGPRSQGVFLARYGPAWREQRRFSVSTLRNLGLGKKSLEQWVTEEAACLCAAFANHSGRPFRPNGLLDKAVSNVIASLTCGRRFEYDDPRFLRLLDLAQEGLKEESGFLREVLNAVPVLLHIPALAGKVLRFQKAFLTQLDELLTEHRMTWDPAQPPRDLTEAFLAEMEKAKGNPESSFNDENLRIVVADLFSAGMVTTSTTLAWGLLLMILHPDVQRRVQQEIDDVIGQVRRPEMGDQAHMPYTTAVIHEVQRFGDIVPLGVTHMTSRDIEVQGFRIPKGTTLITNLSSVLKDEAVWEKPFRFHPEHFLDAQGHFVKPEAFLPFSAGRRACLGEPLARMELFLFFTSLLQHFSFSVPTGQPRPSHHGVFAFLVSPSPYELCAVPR
Chain of 3',5'-cyclic-AMP phosphodiesterase 4B (Homo sapiens) (Q07343 whole entry, looked up): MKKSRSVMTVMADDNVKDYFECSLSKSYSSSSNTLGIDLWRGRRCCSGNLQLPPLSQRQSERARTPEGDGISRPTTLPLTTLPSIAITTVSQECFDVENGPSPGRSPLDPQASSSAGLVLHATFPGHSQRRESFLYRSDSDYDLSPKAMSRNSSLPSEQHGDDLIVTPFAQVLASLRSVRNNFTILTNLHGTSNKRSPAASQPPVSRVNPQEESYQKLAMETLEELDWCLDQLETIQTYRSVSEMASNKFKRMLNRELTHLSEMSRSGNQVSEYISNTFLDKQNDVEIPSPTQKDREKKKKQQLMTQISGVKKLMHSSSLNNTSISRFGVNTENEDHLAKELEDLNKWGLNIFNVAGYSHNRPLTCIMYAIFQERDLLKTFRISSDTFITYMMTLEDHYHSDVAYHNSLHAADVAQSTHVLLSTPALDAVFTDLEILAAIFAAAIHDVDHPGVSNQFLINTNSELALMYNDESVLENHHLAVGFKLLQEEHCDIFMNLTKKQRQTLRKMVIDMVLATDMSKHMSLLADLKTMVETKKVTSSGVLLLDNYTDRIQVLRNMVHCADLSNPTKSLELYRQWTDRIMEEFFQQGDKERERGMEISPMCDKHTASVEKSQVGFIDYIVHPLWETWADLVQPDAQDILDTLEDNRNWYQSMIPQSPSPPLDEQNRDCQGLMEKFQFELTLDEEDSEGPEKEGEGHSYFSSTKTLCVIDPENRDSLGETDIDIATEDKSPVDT

Take `COc1ccccc1-c1cc(=O)c2cc(O)ccc2o1`: the Potency was 0.2 µM (active) in test [1]; greater than 46 µM in test [2]; greater than 46 µM in [3]; 12.6 µM (active) in test [6]; 0.398 µM (active) in test [9]. Besides, the Potency result in test [4], in [5], in test [7] and in test [8] was “inactive” throughout. Besides, the outcome in test [10] was inactive.
For `COc1cc2oc(-c3ccccc3)cc(=O)c2cc1O`, the Potency is 1 µM (active) in test [1], greater than 46 µM in test [2] and greater than 46 µM in test [3]. Moreover, the Potency entry in test [4], in test [5] and in test [6] was “inactive” each time. Moreover, the call in [10] was inactive.
Consider `COc1ccc(-c2cc(=O)c3ccc(O)cc3o2)cc1`, for which the Potency in [1] is 0.158 µM (active); in test [2], greater than 46 µM; in test [3] it was greater than 46 µM; in test [6], 7.94 µM (active); in test [9], 3.16 µM (active). The Potency entry in test [4], in [7] and in test [8] was “inactive” throughout. Besides, the result in test [10] was inactive.
Turning to `COc1ccccc1C[C@@H](Cc1nc2ccccc2[nH]1)c1nc2ccccc2[nH]1`, the Potency is 10 µM (active) in test [1]; greater than 46 µM in test [2]; greater than 46 µM in [3]; 12.6 µM (active) in [5]; 0.01 µM (active) in [8]; 1.58 µM (active) in [9]. For the same molecule, the Potency entry in [4] and in test [11] was “inactive” in each case.
On to `COc1cc2c(cc1OC)C(=O)N(C)CC2`, for which the figures for the Potency in [1], in [2] and in test [3] were 2 µM (active), greater than 46 µM and greater than 46 µM, respectively. In addition, the Potency result in test [4], in test [5], in [6], in test [8] and in test [9] was “inactive” in each case. Moreover, the result in test [10] was inactive.
`COc1cc(O)c2c(=O)cc(-c3ccccc3)oc2c1`: the Potency in test [1] was 0.0251 µM (active); in test [2] it was greater than 46 µM; in test [3], greater than 46 µM; in test [6] it was 10 µM (active); in test [9], 0.398 µM (active). For the same molecule, the Potency entry in test [4], in [7] and in test [8] was “inactive” in each case. For the same molecule, the molecule was called inactive in [10].
Turning to `O=c1c2ccccc2oc2cc(O)c([C@@H]3COC[C@@H](CO)[C@@H](O)[C@@H](O)[C@H]3O)c(O)c12`, the Potency entry in [1], in [4], in test [11], in test [5], in test [8] and in test [9] was “inactive” in each case. The Potency in test [2] and in test [3] was greater than 46 µM in each case.
For `C/C(=C\CNc1ncnc2c1ncn2[C@@H]1O[C@@H](CO)[C@@H](O)[C@H]1O)CO`, the Potency entry in test [1], in [4], in test [11], in test [5], in test [8] and in [9] was “inactive” each time. For the same molecule, the Potency in [2] and in test [3] was greater than 46 µM throughout.
Take `O[C@@H]1CC[C@H]2Cc3ccccc3N=C21`: the values for the Potency in test [1], in test [2] and in test [3] were 15.8 µM (active), greater than 46 µM and greater than 46 µM, respectively. The Potency result in test [4], in [11] and in test [5] was “inactive” in each case.
